# Assay results: PubChem BioAssay (NCATS)
# Unmarked numbers belong to inactive results. Calls follow the shape of the dose curve; as a rule, active = well fitted curve in the direction sought with a large enough effect; inconclusive = small, poorly fitted or top-dose-only effect, or another doubt; inactive = no such curve, though single readings can be large or run the other way.
# Biological target: Hexokinase-4 (Homo sapiens) + Glucokinase regulatory protein (Homo sapiens) (UniProt P35557+Q14397)
# Experiment: qHTS assay for inhibitors of recombinant human GCK-GKRP interaction: HTRF assay (AID 743207);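 also: 0% = DMSO with GCK present and -100% = DMSO wells lacking GCK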
# Settings: recombinant GCK-GKRP HTRF binding, 60 min, with sorbitol-6-phosphate; series mostly up to 57.5 µM; activity change, negative = inhibition: at the top concentration
# Text: Glucokinase (GCK) is a glucose sensor in hepatocytes and pancreatic beta-cells. Hepatic GCK is regulated by glucokinase regulatory protein (GKRP), which is predominantly localized to the liver. GKRP binds to GCK inhibiting its activity in the fasting state while in the presence of glucose the GKRP is displaced. There is an additional layer of regulation by fructose 1-phosphate and fructose 6-phosphate, which inhibit and enhance the GCK-GKRP interaction, respectively. GCK plays a role in glucose homeostasis and there is an interest in the development of strategies to activate GCK to lower blood glucose levels in type 2 diabetes. To date the majority of effort has focused on direct activation of GCK and the assays developed herein look to activate GCK by inhibiting its binding to GKRP. A compound that inhibits the interaction of GCK with GKRP could be important for the treatment of diabetes and can also be used as a tool compound to further elucidate GCK-GKRP biology. To that end, we have developed an HTS biochemical assay using HTRF technology for to interrogate the GCK-GKRP interaction. This assay was screened against a small compound library to look for modulators of activity.
# 3 uL of 5 nM GST-GCK and 5 nM FLAG-GKRP proteins with 2 uM S6P (columns 1-2, 4-48; Millipore, Billerica, MA) are dispensed into Greiner, white solid-bottom 1536-well assay plates; columns 3 receive buffer without GCK as a control for maximum inhibition. Buffer contains 2 mM MgCl2, 25 mM KCl, 25 mM Hepes, 1 mM DTT, 0.1% Tween 20 and 0.025% BSA and the pH was adjusted to 7.1. Compounds (23 nL) are then transferred via Kalypsys pin tool equipped with 1536-pin array (10 nL slotted pins, V&P Scientific, San Diego, CA). The library compounds are in columns 5-48 and columns 1-4 serve as controls with DMSO in columns 1 and 3 and 26 mM 1:1.5 fold serial of gluckokinase activator (GKA-EMD) in column 2 and 26 mM of the glucokinase activator (GKA-EMD) in column 4. Following addition of compound, 1 uL of detection antibodies (anti-Flag XL 665 and anti-GST K in reconstitution buffer from Cisbio, Bedford, MA; 0.7 ng/well and 0.0945 ng/well, respectively) is added, and the mixture is allowed to equilibrate for 60 minutes at room temperature. Data are normalized to DMSO-treated control columns with (maximum signal) and without (minimum signal) enzyme. Plates were read on an Envision plate reader (PerkinElmer, Shelton, CT, USA) with excitation at 320 nm and dual-wavelength detection at the Fret donor wavelength (615 nm) and the FRET acceptor wavelength (665 nm).
# Chain of Hexokinase-4 (Homo sapiens) + Glucokinase regulatory protein (Homo sapiens) (P35557 whole entry, looked up): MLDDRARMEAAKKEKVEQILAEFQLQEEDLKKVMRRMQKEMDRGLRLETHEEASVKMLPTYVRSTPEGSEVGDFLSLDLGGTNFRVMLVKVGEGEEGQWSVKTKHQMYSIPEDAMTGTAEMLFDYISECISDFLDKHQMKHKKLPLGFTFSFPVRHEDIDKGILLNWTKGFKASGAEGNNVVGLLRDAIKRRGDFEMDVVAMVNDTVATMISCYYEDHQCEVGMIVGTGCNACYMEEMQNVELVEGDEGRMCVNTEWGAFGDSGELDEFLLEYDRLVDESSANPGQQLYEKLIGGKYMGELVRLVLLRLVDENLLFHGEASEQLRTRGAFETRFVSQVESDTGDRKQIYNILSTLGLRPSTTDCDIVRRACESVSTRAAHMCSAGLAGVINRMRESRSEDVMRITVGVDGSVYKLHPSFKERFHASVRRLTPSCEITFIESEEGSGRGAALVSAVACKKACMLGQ
# Chain of Hexokinase-4 (Homo sapiens) + Glucokinase regulatory protein (Homo sapiens) (Q14397 whole entry, looked up): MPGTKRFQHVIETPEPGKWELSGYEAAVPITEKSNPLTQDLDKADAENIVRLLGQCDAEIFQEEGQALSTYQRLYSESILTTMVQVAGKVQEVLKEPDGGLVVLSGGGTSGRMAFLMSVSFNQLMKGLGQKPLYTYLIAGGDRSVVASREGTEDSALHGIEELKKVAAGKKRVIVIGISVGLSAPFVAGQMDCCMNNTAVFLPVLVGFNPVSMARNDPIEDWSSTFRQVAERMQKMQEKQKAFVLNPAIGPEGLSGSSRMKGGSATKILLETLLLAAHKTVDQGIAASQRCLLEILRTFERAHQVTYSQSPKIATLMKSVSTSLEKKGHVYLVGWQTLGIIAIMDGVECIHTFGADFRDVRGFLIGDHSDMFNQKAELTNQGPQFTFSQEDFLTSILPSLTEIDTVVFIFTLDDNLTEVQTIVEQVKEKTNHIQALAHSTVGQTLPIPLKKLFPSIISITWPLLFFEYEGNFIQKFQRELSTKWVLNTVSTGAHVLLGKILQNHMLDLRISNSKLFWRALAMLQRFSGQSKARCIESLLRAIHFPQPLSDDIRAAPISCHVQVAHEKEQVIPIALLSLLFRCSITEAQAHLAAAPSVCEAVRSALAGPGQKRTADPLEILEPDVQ
row,Structure (SMILES),"activity change, negative = inhibition [%]"
1,Nc1ccc(S(=O)(=O)Nc2ccnn2-c2ccccc2)cc1,14.6
2,CC(C)C[C@H](NC(=O)[C@@H](O)[C@H](N)Cc1ccccc1)C(=O)O,5.85
3,NCCCC(N)(C(=O)O)C(F)F (stereo not given),11.1
4,CCCCNc1cc(C(=O)O)cc(S(N)(=O)=O)c1Oc1ccccc1,-3.18
5,OC(CCN1CCCCC1)(c1ccccc1)C1CC2C=CC1C2 (stereo not given),-4.83
6,NNCCc1ccccc1,1.51
7,CCN(CC)CCCC(C)Nc1ccnc2cc(Cl)ccc12 (stereo not given),7.61
8,NC(N)=NC(=O)c1nc(Cl)c(N)nc1N,-4.3
9,CC(C)NCC(O)COc1ccc(COCCOC(C)C)cc1 (stereo not given),-0.209
10,O=c1[nH]cnc2[nH]ncc12,0.888
11,Cc1[nH]c(=O)c(C#N)cc1-c1ccc2nccn2c1,5.77
12,NCCc1ccc(O)c(O)c1,-3.62
13,CCC(C)N(C)C(=O)c1cc2ccccc2c(-c2ccccc2Cl)n1 (stereo not given),2.13
14,CCOC(=O)N1CCC(=C2c3ccc(Cl)cc3CCc3cccnc32)CC1,0.435
15,NC(=O)c1cnccn1,15.7
16,CNC[C@H](O)c1cccc(O)c1,-10.8
17,OC(CN1CCC(Cc2ccc(F)cc2)CC1)c1ccc(Cl)cc1 (stereo not given),-6.65
18,C1COC(NC(C2CC2)C2CC2)=N1,-9.02
19,NS(=O)(=O)c1cc2c(cc1Cl)NC=NS2(=O)=O,4.4
20,C[C@]12CCC(=O)C=C1CC[C@@H]1[C@@H]2[C@@H](O)C[C@@]2(C)[C@H]1CC[C@]2(O)C(=O)CO,-1

row,Structure (SMILES),"activity change, negative = inhibition [%]"
1,CCn1cc(C(=O)O)c(=O)c2cc(F)c(N3CCNC(C)C3)c(F)c21 (stereo not given),-4.41
2,O=C(O)COCCN1CCN(C(c2ccccc2)c2ccc(Cl)cc2)CC1 (stereo not given),7.48
3,Nc1nc2ccc(OC(F)(F)F)cc2s1,-1.84
4,O=C1CCc2cc(OCCCCc3nnnn3C3CCCCC3)ccc2N1,-4.05
5,NC[C@H](O)c1ccc(O)c(O)c1,11.2
6,Cn1cnc([N+](=O)[O-])c1Sc1ncnc2nc[nH]c12,-4.63
7,Cc1cn[nH]c1,-1.84
8,Cc1oncc1C(=O)Nc1ccc(C(F)(F)F)cc1,-2.35
9,Cc1[nH]c(=O)c(C#N)cc1-c1ccncc1,7.76
10,O=NN(CCCl)C(=O)NCCCl,1.87
11,Clc1cccc(Cl)c1NC1=NCCN1,10.6
12,Oc1ccc(C2CNCCc3c2cc(O)c(O)c3Cl)cc1 (stereo not given),4.13
13,CC(=O)Oc1ccccc1C(=O)O,1.97
14,CN1CCN(CCCN2c3ccccc3Sc3ccc(C(F)(F)F)cc32)CC1,-6.86
15,N[C@@H]1CONC1=O,3.81
16,O=C(Nc1nc2ccccc2n1CCN1CCOCC1)c1cccc([N+](=O)[O-])c1,2.21
17,Cc1ccc(N(CC2=NCCN2)c2cccc(O)c2)cc1,9.47
18,c1ccc([C@H]2CN3CCSC3=N2)cc1,-5.82
19,CC(C[N+](C)(C)C)OC(N)=O (stereo not given),3.81
20,O=c1n(CCCN2CCN(c3cccc(Cl)c3)CC2)nc2ccccn12,-5.74
